Consider 58 compounds from ChEMBL document CHEMBL1157539, “Thousands of chemical starting points for antimalarial lead identification” (Nature, 2010).

What all share (format): functional
In test [1] the test system is Plasmodium falciparum. Briefly: GSK_TCMDC: Inhibition of Plasmodium falciparum 3D7 in whole red blood cells, using parasite LDH activity as an index of growth. Test compounds present at 2uM.
For test [2], the system named is Plasmodium falciparum. Briefly: GSK_TCMDC: Inhibition of Plasmodium falciparum Dd2 in whole red blood cells, using parasite LDH activity as an index of growth. Test compounds present at 2uM.
In the next test the test system is HepG2. Briefly: GSK_TCMDC: Percent inhibition of human HepG2 cell line. Test compounds present at 10uM.

Consider `COc1ccc(S(=O)(=O)N2CCC3(CC2)OCC(=O)NC3c2ccc(Cl)c(Cl)c2)cc1` (centres undefined), for which the Inhibition (commonly the change of the read-out against control, counted positive when it falls) with Plasmodium falciparum [1] is given as 91%; in the test with Plasmodium falciparum [2], 44%; in the test with HepG2, 0%.
Regarding `CCOc1ccc2c(c1)OC(c1ccccc1)(C(F)(F)F)NC2=O` (centres undefined), the Inhibition in the test with Plasmodium falciparum [1] was determined as 100%; with Plasmodium falciparum [2] it was 98%; in the test on HepG2 it was 0%.
Take `O=C(NCCCN1CCOCC1)c1ccc(-c2cccc(NC(=O)c3ccc(Cl)c(Cl)c3)c2)cc1`: the Inhibition with Plasmodium falciparum [1] is recorded as 100%; in the test with Plasmodium falciparum [2], 68%; with HepG2, 3%.
In the same order, the values of `COc1ccc2ccccc2c1C=NN=c1cc[nH]c2ccc(F)cc12` are 87%, 10% and 11%.
In the same order, the values of `CC1(C)CN(CCC2CCC(NC(=O)/C=C/c3ccc(F)cc3F)CC2)Cc2ccc(C#N)cc21.Cl` (centres undefined) are 88%, 77% and 39%.
For the compound `COc1c(F)ccc2ncc(Cl)c(CCN3CCC(NCc4ccc5c(n4)NC(=O)CS5)CC3)c12.Cl`, the Inhibition is recorded as 98% in the test with Plasmodium falciparum [1], 29% with Plasmodium falciparum [2] and 30% with HepG2.
As to `O=CO.c1ccc(-c2ccc(CNCCCNc3nc4ccccc4[nH]3)cc2)cc1`, the Inhibition in the test on Plasmodium falciparum [1] is 95%; in the test on Plasmodium falciparum [2] it was 0%; in the test with HepG2, 20%.
On the same counts, the results for `Cc1cc(OCCCN2CCCCC2)ccc1NC(=O)COc1ccc(Cl)cc1C(=O)c1cc(C#N)cc(C(F)(F)F)c1` are 87%, 7% and 23%.
In the same order, the values of `Cc1cc(C)cc(N2C(N)=NC(N)=NC2(C)C)c1.Cl` are 93%, 6% and 58%.
In the same order, the values of `Cc1ccc(Nc2nc(C)cc(NCc3ccc(-n4ccnc4)cc3)n2)cc1` are 100%, 100% and 33%.
With `Cc1ccc2c(OCCN3CCC(Cc4ccc5c(c4)NC(=O)CO5)CC3)cc(F)cc2n1.Cl`, the Inhibition was found to be 89% in the test on Plasmodium falciparum [1], 21% with Plasmodium falciparum [2] and 24% in the test with HepG2.
With `O=S(=O)(Nc1cccc(CCN2CCCCC2CCN2CCCC2)c1)c1ccc(Oc2ccccc2)cc1` (centres undefined), the Inhibition in the test with Plasmodium falciparum [1] is 94%; in the test on Plasmodium falciparum [2], 1%; in the test with HepG2 it was 52%.
On the same counts, the results for `O=C(NC(=O)c1ccccc1O)c1ccccc1O` are 97%, 79% and 0%.
Turning to `CCNc1cc(C(=O)N[C@@H](Cc2ccccc2)[C@H](O)CNCCc2ccccc2)cc(N2CCCC2=O)c1.O=C(O)C(F)(F)F`, the Inhibition stood at 92% in the test with Plasmodium falciparum [1], 46% with Plasmodium falciparum [2] and 0% with HepG2.
In the same order, the values of `CC(C)(C)C(Cn1ccnc1)NCc1c[nH]nc1-c1ccc(-c2ccccc2)cc1` (centres undefined) are 98%, 69% and 15%.
Take `COc1ccc2nccc([C@@H](O)CN3CCC(NC(=O)/C(=C/c4ccccc4)c4ccc(-c5ccccc5)cc4)CC3)c2c1`: the Inhibition in the test with Plasmodium falciparum [1] is given as 94%; with Plasmodium falciparum [2], 38%; with HepG2 it was 4%.
For the compound `CCC[C@@H]([C@@H](CC(C)C)C(=O)N[C@@H](CCCCNC(=O)c1cccc(OC)c1)C(=O)Nc1nccs1)N(O)C=O`, the Inhibition with Plasmodium falciparum [1] is given as 100%; with Plasmodium falciparum [2], 99%; in the test with HepG2, 5%.
In the same order, the values of `CCCC(C)NC(=O)[C@H](CC1CCCCC1)NC(=O)c1ccc(O)c(-c2ccc(OC)cc2)c1` (some centres undefined) are 89%, 37% and 3%.
In the same order, the values of `O=C(Nc1cccc(C(F)(F)F)c1)c1ccc(S(=O)(=O)NCC2CCCN2CC2CCCCC2)cc1.O=C(O)C(F)(F)F` (centres undefined) are 98%, 3% and 14%.
On the same counts, the results for `O=C(Cc1ccc(NC(=O)c2ccc(O)c(-c3ccc(Cl)c(Cl)c3)c2)cc1)NCCN1CCCCC1` are 95%, 63% and 12%.
On to `CCOC(=O)c1ccc(NC(=O)N(Cc2ccc(-c3cccc(CN4CCNCC4)c3)cc2)C2CCN(Cc3ccccc3)CC2)cc1.O=C(O)C(F)(F)F`, for which the Inhibition in the test on Plasmodium falciparum [1] is recorded as 100%; in the test on Plasmodium falciparum [2], 55%; with HepG2 it was 19%.
In the same order, the values of `CCCCCCN1CCCN(Cc2ccc(C(=O)Nc3ccc(C)c(F)c3)cc2)CC1.O=C(O)C(F)(F)F` are 92%, 58% and 47%.
On the same counts, the results for `COc1ccc2nccc([C@@H](O)CN3CCC(NC(=O)C(c4cccs4)N4CCN(c5ccc(F)cc5)CC4)CC3)c2c1` (some centres undefined) are 97%, 45% and 9%.
`Cc1ccc(NC(=O)c2ccc(CN3CCCN(CC4CCCCC4)CC3)cc2)cc1.O=C(O)C(F)(F)F`: the Inhibition was 93% in the test on Plasmodium falciparum [1], 42% with Plasmodium falciparum [2] and 41% with HepG2.
`O=C(Nc1ccc(F)cc1)NC1CCN(CCCCCNC(=O)C2CC2c2ccc(Cl)c(Cl)c2)CC1` (centres undefined): the Inhibition in the test on Plasmodium falciparum [1] is listed as 100%; with Plasmodium falciparum [2], 20%; with HepG2 it was 46%.
In the same order, the values of `Cc1cc(-c2ccc(NC(=O)Nc3ccc4nccc(N5CCN(C)CC5)c4c3)cc2C)cc(C)n1.Cl` are 100%, 76% and 0%.
For the compound `CC1CCN(c2nc(C(=O)NCCc3ccc(Cl)c(Cl)c3)c(C(C)C)s2)CC1.O=C(O)C(F)(F)F`, the Inhibition in the test on Plasmodium falciparum [1] was found to be 88%; in the test with Plasmodium falciparum [2] it was 38%; in the test on HepG2 it was 0%.
As for `O=C(c1cc(OC(F)(F)F)ccc1O)N1CCN(c2ccccc2)CC1`, the Inhibition came to 88% with Plasmodium falciparum [1], 1% in the test on Plasmodium falciparum [2] and 0% in the test with HepG2.
In the same order, the values of `CN1CCN(c2ccc(-c3nc4ccc(OCc5cc(Cl)cc(Cl)c5)c(C(N)=O)c4[nH]3)cc2)CC1` are 100%, 85% and 45%.
In the same order, the values of `O=[N+]([O-])c1cccc(C(Nc2ccccn2)c2ccc3cccnc3c2O)c1` (centres undefined) are 86%, 29% and 53%.
In the same order, the values of `Cc1ccc(C(CC(=O)Nc2nccs2)c2ccc(OC(C)C)cc2)cc1` (centres undefined) are 94%, 90% and 5%.
With `CCN(CC)CCNc1ccnc2ccc3ccccc3c12`, the Inhibition came out at 100% in the test on Plasmodium falciparum [1], 67% in the test on Plasmodium falciparum [2] and 5% in the test on HepG2.
On the same counts, the results for `O=C(/C=C/c1ccc(Cl)c(Cl)c1)NCCCCCN1CCC(c2c[nH]c3ccc(O)cc23)CC1` are 100%, 0% and 20%.
Take `CN(C)CC(=O)Nc1ccc(-c2ccc3ccnc(N)c3c2)cc1.O=C(O)C(F)(F)F`: the Inhibition in the test on Plasmodium falciparum [1] stood at 100%; in the test with Plasmodium falciparum [2], 99%; in the test with HepG2 it was 69%.
`O=C(/C=C/c1ccc(Cl)c(Cl)c1)N1CCC(CN2CCC(c3nc4ccccc4n3CCCO)CC2)CC1`: the Inhibition in the test with Plasmodium falciparum [1] is on record as 96%; with Plasmodium falciparum [2] it was 0%; with HepG2 it was 60%.
In the same order, the values of `CC(C)(C)COC(=O)c1ccc(NC(=O)N[C@@H](Cc2ccc(O)cc2)C(=O)NC2CCN(Cc3ccc(O)cc3)C2)cc1.O=C(O)C(F)(F)F` (some centres undefined) are 94%, 21% and 3%.
On the same counts, the results for `Cc1nc2ccc(Nc3nccc(-c4c(-c5cccc(NC(=O)c6c(F)cccc6F)c5)nn5ccccc45)n3)cc2nc1C` are 91%, 45% and 55%.
On the same counts, the results for `Cc1cc(NCCC(=O)Nc2ccccc2)nc(NCCc2ccc(F)cc2)n1.O=C(O)C(F)(F)F` are 100%, 43% and 26%.
As for `O=C(NCc1ccc(F)cc1)Nc1ccc(-c2cccc(-c3nc4cc(C(F)(F)F)ccc4[nH]3)c2)cc1`, the figures for the Inhibition in the test on Plasmodium falciparum [1], with Plasmodium falciparum [2] and with HepG2 were 100%, 92% and 41%, respectively.
For `COc1cccc(CNC(=O)[C@H]2CNCCN2C(=O)CCCc2ccccc2)c1.O=C(O)C(F)(F)F`, the Inhibition in the test on Plasmodium falciparum [1] was found to be 91%; with Plasmodium falciparum [2], 95%; in the test with HepG2 it was 56%.
`N=C(N)NCCN(Cc1ccccc1)c1ccc(Cl)cc1`: the Inhibition with Plasmodium falciparum [1] is given as 100%; in the test on Plasmodium falciparum [2], 99%; in the test on HepG2, 0%.
In the same order, the values of `COc1ccccc1-c1nc2nc(N)nc(N)c2nc1-c1ccccc1OC` are 84%, 1% and 27%.
On the same counts, the results for `CC(C)(CNC(=O)C1CCN(CC2CCCCC2)CC1)c1nc(-c2ccc(Cl)c(O)c2)c(-c2ccncc2)[nH]1.Cl` are 98%, 31% and 0%.
In the same order, the values of `CCC1CN2CCc3c([nH]c4ccc(OC)cc34)C2CC1CC1NCCc2cc(OC)c(OC)cc21.Cl` (centres undefined) are 100%, 21% and 17%.
For the compound `CC1CN(Cc2ccc(-c3ccc(-c4nc5cc(F)ccc5[nH]4)s3)cc2)CC(C)O1.O=C(O)C(F)(F)F` (centres undefined), the Inhibition with Plasmodium falciparum [1] stood at 88%; in the test on Plasmodium falciparum [2], 89%; in the test on HepG2, 35%.
On the same counts, the results for `Cl.N=C(NCCCCC1CCCCC1)c1cccc(C(=N)NCCCCC2CCCCC2)n1` are 100%, 19% and 99%.
On the same counts, the results for `O=C(NCCc1ccccc1)N(Cc1ccc(-c2cccc(CN3CCNCC3)c2)cc1)C1CCN(Cc2ccccc2)CC1.O=C(O)C(F)(F)F` are 90%, 29% and 27%.
In the same order, the values of `O=C(NC1CCC(N2CCN(c3cccc(C(F)(F)F)c3)CC2)CC1)c1cc2ccccc2[nH]1` (centres undefined) are 99%, 22% and 23%.
`COc1cc2c(Nc3ccc(NC(=O)c4ccccc4)cc3)ncnc2cc1OCCCN1CCOCC1`: the Inhibition came to 99% with Plasmodium falciparum [1], 93% in the test on Plasmodium falciparum [2] and 14% in the test on HepG2.
On the same counts, the results for `CCNc1cc(C(=O)N[C@@H](Cc2ccccc2)[C@H](O)CNC2(C(C)C)CCC2)cc(N2CCCCS2(=O)=O)c1.Cl` are 99%, 85% and 0%.
In the same order, the values of `O=C(NCc1ccc(F)cc1)c1cnc(N2CCN(c3ccncc3)CC2)c(Cl)c1.O=C(O)C(F)(F)F` are 98%, 44% and 30%.
On to `CC(C)c1cc(Oc2c(I)cc(CCCc3ncc[nH]3)cc2I)ccc1O.Cl`, for which the Inhibition came out at 88% in the test on Plasmodium falciparum [1], 1% in the test on Plasmodium falciparum [2] and 28% with HepG2.
Regarding `CCS(=O)(=O)Nc1ccc2c(c1)/C(=C(/Nc1ccc(CN3CCCCC3)cc1)c1ccccc1)C(=O)N2` [HESPERADIN], the Inhibition is given as 87% in the test with Plasmodium falciparum [1], 74% with Plasmodium falciparum [2] and 53% in the test on HepG2.
Regarding `O=C(Nc1cc(Cl)cc(Cl)c1)N[C@H]1CCN(CCCCCNC(=O)C2CC2c2ccc(Cl)c(Cl)c2)C1` (some centres undefined), the Inhibition is listed as 99% in the test with Plasmodium falciparum [1], 0% with Plasmodium falciparum [2] and 49% in the test with HepG2.
As to `c1ccc(N2CCN(c3cc(-c4cccnc4)nc(-c4ccncc4)n3)CC2)nc1`, the Inhibition amounted to 99% with Plasmodium falciparum [1], 22% in the test with Plasmodium falciparum [2] and 22% in the test with HepG2.
For `O=C(NCC1CCN(Cc2ccsc2)C1)c1cc(-c2cccc(C(F)(F)F)c2)cs1.O=C(O)C(F)(F)F` (centres undefined), the Inhibition in the test with Plasmodium falciparum [1] was 98%; in the test with Plasmodium falciparum [2], 15%; in the test with HepG2, 37%.
`CCn1ccc2c(N3CCCCS3(=O)=O)cc(C(=O)N[C@@H](Cc3ccccc3)[C@H](O)CNC(C)(C)CCCC(C)C)cc21`: the Inhibition in the test with Plasmodium falciparum [1] worked out at 96%; with Plasmodium falciparum [2] it was 98%; in the test on HepG2 it was 23%.
In the same order, the values of `Cc1cc(Nc2ccc(C)c(Cl)c2)n2nc(C(F)(F)F)nc2n1` are 98%, 97% and 2%.
